Assay results as given in paper PMC7862700, “An all-to-all approach to the identification of sequence-specific readers for epigenetic DNA modifications on cytosine”.

Experiments:
Test in all cases: DAPPL (digital affinity profiling via proximity ligation, sequencing); 10 mM Tris-HCl pH 7.5, 50 mM NaCl, 1 mM DTT, 4% glycerol, room temperature, 30 min; GST-TFs on glutathione beads, 16-mer random dsDNA library, 0.1% formaldehyde crosslink after washing; high values mean tight binding
Details in all cases: protein: recombinant; tags: N-terminal GST; dsDNA, one strand shown
FEV = biological target: T1, FEV (Homo sapiens, UniProt Q99581 1-238)
T1 sequence: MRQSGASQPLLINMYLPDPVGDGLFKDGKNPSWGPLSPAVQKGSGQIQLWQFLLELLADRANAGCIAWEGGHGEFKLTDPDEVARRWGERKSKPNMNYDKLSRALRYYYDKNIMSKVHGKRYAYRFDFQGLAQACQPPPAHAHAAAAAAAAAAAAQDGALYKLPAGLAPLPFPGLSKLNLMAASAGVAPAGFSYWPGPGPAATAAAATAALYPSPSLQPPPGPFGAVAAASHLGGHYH
In short: (§1)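 Sequencing on an Illumina NextSeq500 followed washing, crosslinking with 0.1% formaldehyde, proximity ligation (BsaI/T4 ligase, 1 h, 37 °C) and PCR amplification of pools that had been incubated for 30 min at room temperature with 200 nmole of a random double-stranded 16-mer DNA library in Tris/NaCl/DTT/glycerol buffer. Each pool held DNA-barcoded human transcription factors, expressed in yeast as GST fusions and captured on glutathione beads, plus a tag-only sample. Binding signal is a hexamer's read frequency for a factor divided by its frequency in the tag-only sample.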

ETV5 = ETV5 (Homo sapiens, UniProt P41161 1-510)
Chain of ETV5 (P41161 whole entry): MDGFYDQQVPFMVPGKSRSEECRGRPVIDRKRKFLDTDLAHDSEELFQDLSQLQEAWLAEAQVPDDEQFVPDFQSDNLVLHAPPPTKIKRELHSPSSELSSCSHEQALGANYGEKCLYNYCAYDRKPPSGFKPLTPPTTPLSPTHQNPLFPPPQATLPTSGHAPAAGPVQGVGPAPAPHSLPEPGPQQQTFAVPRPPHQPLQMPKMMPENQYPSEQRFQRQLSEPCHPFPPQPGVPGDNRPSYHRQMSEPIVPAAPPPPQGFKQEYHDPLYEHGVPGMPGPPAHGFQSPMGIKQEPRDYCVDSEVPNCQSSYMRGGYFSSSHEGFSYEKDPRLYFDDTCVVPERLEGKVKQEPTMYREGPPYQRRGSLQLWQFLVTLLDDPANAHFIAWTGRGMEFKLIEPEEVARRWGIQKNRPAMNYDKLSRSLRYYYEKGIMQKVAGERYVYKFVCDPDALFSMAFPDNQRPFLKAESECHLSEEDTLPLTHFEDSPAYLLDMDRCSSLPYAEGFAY
In short: as §1

SPIC = biological target: T2, SPIC (Homo sapiens, UniProt Q8N5J4 1-248)
T2 sequence: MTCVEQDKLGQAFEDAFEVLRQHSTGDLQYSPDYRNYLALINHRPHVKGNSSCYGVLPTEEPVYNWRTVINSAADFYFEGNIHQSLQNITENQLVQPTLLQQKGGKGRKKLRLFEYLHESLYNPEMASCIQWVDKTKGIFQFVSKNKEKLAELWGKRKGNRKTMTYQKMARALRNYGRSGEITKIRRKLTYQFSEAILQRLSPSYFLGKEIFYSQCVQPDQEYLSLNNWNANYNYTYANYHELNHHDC
In short: as §1

ELF4 = ELF4 (Homo sapiens, UniProt Q99607 1-663)
Chain of ELF4 (Q99607 whole entry): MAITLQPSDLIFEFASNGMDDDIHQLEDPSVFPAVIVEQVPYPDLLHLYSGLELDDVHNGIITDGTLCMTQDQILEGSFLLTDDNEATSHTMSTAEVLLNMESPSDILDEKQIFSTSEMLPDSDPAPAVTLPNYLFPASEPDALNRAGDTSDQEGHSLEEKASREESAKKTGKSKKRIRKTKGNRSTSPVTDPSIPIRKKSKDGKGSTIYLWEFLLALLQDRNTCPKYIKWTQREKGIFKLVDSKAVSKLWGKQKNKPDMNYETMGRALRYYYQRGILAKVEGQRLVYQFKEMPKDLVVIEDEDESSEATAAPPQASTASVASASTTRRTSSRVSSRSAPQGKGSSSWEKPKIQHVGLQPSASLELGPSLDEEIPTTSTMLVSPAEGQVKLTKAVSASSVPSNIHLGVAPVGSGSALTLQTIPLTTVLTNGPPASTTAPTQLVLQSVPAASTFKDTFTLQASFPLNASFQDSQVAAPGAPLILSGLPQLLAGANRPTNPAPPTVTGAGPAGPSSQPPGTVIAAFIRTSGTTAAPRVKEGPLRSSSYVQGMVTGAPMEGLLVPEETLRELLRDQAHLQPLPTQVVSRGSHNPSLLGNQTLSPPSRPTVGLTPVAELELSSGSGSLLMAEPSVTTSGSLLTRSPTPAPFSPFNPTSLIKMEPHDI
In short: as §1

ELK4 = biological target: T3, ELK4 (Homo sapiens, UniProt P28324-2 1-405)
T3 sequence: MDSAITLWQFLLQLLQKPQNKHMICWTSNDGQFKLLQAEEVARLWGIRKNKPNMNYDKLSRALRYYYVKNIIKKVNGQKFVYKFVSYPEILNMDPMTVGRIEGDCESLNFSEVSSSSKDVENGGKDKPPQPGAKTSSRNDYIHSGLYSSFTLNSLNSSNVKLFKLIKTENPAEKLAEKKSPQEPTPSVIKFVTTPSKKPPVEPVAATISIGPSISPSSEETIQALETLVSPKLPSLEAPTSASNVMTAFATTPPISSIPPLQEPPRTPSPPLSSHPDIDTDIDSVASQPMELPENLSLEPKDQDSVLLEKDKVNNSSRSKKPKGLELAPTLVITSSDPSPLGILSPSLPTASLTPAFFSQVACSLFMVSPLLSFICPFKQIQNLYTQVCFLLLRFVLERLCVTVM
In short: as §1

ETV2 = biological target: T4, ETV2 (Homo sapiens, UniProt O00321 1-342)
T4 sequence: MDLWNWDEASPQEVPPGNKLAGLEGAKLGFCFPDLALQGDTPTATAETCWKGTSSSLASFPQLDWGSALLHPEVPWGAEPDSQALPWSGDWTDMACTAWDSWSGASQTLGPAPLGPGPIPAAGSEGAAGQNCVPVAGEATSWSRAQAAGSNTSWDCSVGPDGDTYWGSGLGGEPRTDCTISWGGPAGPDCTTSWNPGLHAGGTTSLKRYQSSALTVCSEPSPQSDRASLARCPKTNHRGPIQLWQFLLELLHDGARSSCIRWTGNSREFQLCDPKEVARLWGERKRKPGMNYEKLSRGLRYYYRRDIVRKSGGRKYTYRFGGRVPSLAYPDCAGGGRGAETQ
In short: as §1

ELF3 = biological target: T5, ELF3 (Homo sapiens, UniProt P78545 1-371)
T5 sequence: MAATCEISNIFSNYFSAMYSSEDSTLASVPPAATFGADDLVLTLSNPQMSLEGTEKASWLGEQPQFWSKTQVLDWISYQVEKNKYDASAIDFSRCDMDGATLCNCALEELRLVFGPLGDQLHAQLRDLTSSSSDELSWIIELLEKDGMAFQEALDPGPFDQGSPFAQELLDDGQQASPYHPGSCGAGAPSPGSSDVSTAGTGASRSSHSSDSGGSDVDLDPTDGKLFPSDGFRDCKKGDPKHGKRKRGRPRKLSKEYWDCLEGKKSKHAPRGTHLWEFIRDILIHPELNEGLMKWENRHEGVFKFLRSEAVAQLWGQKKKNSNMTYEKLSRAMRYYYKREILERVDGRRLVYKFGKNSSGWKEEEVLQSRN
In short: as §1

CRX = CRX (Homo sapiens, UniProt O43186 1-299)
Chain of CRX (O43186 whole entry): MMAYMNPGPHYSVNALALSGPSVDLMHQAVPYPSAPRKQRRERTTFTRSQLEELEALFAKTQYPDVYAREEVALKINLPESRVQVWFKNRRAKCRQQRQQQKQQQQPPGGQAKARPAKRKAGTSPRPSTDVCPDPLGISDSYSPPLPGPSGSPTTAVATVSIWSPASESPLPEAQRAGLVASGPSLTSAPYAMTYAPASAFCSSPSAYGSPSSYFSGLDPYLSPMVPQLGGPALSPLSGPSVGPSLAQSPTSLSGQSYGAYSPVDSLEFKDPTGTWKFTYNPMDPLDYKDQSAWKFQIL
In short: as §1

ETV1 = ETV1 (Homo sapiens, UniProt P50549 1-477)
Chain of ETV1 (P50549 whole entry): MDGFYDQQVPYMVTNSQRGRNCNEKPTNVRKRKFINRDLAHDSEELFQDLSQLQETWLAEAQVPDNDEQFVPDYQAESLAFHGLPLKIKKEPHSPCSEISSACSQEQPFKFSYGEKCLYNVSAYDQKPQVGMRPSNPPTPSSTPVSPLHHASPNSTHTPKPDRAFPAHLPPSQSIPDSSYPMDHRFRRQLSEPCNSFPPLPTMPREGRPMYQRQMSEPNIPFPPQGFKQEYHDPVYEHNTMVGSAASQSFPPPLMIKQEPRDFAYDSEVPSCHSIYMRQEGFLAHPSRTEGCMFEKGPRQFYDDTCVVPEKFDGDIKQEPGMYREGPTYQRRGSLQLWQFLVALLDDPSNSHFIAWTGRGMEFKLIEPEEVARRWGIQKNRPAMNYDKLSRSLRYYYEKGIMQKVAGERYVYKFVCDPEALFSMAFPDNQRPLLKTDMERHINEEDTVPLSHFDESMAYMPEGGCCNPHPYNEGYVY
In short: as §1

ERF = biological target: T6, ERF (Homo sapiens, UniProt P50548 1-548)
T6 sequence: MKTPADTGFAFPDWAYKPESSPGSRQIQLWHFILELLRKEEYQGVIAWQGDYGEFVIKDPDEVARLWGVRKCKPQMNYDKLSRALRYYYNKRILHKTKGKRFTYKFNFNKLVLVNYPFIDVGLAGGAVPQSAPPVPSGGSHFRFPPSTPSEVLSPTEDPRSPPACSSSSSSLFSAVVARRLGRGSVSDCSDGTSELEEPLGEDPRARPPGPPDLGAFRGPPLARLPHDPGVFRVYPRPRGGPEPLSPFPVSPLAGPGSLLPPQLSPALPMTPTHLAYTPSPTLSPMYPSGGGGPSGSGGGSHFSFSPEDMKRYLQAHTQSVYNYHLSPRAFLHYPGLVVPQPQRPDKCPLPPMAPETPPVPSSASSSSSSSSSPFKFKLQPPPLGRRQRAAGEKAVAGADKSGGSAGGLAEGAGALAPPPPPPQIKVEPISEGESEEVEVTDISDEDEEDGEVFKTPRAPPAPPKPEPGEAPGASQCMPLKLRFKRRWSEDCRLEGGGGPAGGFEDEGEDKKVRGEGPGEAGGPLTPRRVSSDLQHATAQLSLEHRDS
In short: as §1

ETV3L = biological target: T7, ETV3L (Homo sapiens, UniProt Q6ZN32 1-361)
T7 sequence: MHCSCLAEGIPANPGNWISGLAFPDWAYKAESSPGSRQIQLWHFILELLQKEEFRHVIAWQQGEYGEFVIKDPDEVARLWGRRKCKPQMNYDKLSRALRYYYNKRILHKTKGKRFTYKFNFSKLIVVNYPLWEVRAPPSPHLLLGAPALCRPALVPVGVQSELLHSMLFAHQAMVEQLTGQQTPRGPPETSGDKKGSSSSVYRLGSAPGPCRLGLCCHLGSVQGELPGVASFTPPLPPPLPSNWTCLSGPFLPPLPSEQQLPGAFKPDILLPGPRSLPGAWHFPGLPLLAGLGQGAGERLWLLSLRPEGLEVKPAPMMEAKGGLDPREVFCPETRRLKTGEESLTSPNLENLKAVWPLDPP
In short: as §1

ETS2 = biological target: T8, ETS2 (Homo sapiens, UniProt P15036 1-469)
T8 sequence: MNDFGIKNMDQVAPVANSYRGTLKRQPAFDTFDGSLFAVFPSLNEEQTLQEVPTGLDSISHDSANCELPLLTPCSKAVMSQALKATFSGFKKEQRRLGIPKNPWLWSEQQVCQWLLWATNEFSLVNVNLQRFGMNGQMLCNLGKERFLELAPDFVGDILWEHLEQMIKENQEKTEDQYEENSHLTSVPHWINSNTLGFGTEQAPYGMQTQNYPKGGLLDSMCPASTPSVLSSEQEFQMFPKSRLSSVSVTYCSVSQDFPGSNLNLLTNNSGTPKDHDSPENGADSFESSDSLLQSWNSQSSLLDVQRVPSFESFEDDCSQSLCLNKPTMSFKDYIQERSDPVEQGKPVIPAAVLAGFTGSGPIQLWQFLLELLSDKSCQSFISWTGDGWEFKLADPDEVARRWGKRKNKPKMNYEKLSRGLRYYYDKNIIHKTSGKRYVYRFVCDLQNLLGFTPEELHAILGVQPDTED
In short: as §1

SPDEF = biological target: T9, SPDEF (Homo sapiens, UniProt O95238 1-335)
T9 sequence: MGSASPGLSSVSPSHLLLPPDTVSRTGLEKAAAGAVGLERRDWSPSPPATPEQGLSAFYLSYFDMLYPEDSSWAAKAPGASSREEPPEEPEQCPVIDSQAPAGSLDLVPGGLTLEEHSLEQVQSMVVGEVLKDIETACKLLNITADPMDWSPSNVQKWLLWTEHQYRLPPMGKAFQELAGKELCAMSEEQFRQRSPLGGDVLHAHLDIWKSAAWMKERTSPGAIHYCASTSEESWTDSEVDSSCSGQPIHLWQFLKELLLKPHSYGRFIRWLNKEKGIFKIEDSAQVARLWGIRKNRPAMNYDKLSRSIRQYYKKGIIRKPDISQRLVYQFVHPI
In short: as §1

ETV7 = biological target: T10, ETV7 (Homo sapiens, UniProt Q9Y603 1-341)
T10 sequence: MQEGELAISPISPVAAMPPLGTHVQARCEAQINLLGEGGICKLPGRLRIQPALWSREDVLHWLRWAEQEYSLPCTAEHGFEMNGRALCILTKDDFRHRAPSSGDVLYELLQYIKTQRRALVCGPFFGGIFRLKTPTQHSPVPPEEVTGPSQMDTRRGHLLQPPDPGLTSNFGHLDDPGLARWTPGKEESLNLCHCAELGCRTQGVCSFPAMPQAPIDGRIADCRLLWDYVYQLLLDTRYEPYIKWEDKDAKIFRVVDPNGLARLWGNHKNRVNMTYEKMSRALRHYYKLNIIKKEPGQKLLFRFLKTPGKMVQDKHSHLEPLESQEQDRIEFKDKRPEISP
In short: as §1

ELF5 = biological target: T11, ELF5 (Homo sapiens, UniProt Q9UKW6-2 1-255)
T11 sequence: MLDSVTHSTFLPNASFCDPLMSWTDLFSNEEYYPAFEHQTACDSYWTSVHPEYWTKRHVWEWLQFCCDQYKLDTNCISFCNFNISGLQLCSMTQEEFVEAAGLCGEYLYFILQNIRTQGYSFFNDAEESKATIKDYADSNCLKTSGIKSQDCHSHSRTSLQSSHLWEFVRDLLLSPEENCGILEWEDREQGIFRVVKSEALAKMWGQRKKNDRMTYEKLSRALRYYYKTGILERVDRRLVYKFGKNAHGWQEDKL
In short: as §1

ETV3 = biological target: T12, ETV3 (Homo sapiens, UniProt P41162-2 1-143)
T12 sequence: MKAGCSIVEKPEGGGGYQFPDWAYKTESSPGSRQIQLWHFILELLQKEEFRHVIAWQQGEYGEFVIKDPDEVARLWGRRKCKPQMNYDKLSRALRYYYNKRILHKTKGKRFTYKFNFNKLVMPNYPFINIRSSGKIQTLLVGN
In short: as §1

ETV6 = ETV6 (Homo sapiens, UniProt P41212 1-452)
Chain of ETV6 (P41212 whole entry): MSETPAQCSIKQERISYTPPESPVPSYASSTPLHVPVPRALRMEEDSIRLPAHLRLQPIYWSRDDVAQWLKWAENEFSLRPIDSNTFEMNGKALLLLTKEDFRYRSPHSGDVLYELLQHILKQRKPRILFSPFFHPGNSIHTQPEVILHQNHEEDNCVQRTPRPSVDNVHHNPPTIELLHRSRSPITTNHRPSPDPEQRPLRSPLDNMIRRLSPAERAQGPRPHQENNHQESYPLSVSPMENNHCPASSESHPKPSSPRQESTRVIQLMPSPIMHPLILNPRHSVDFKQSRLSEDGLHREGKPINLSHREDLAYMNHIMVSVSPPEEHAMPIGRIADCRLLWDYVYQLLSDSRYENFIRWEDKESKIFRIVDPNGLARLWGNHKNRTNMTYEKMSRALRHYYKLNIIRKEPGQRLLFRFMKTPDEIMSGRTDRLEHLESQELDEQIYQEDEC
In short: as §1

Row | Sequence | binding signal (FEV) | binding signal (ETV5) | binding signal (SPIC) | binding signal (ELF4) | binding signal (ELK4) | binding signal (ETV2) | binding signal (ELF3) | binding signal (CRX) | binding signal (ETV1) | binding signal (ERF) | binding signal (ETV3L) | binding signal (ETS2) | binding signal (SPDEF) | binding signal (ETV7) | binding signal (ELF5) | binding signal (ETV3) | binding signal (ETV6)
1 | CTGACC | 1.43 fold enrichment (6-mer frequency, TF over GST control) | 1.32 fold enrichment (6-mer frequency, TF over GST control) | 1.37 fold enrichment (6-mer frequency, TF over GST control) | 1.41 fold enrichment (6-mer frequency, TF over GST control) | 1.31 fold enrichment (6-mer frequency, TF over GST control) | 1.46 fold enrichment (6-mer frequency, TF over GST control) | 1.51 fold enrichment (6-mer frequency, TF over GST control) | 1.01 fold enrichment (6-mer frequency, TF over GST control) | 1.43 fold enrichment (6-mer frequency, TF over GST control) | 1.34 fold enrichment (6-mer frequency, TF over GST control) | 1.27 fold enrichment (6-mer frequency, TF over GST control) | 1.38 fold enrichment (6-mer frequency, TF over GST control) | 1.27 fold enrichment (6-mer frequency, TF over GST control) | 1.29 fold enrichment (6-mer frequency, TF over GST control) | 1.34 fold enrichment (6-mer frequency, TF over GST control) | 1.4 fold enrichment (6-mer frequency, TF over GST control) | 1.32 fold enrichment (6-mer frequency, TF over GST control)
2 | AACGGC | 1.17 fold enrichment (6-mer frequency, TF over GST control) | 1.29 fold enrichment (6-mer frequency, TF over GST control) | 1.12 fold enrichment (6-mer frequency, TF over GST control) | 1.24 fold enrichment (6-mer frequency, TF over GST control) | 1.24 fold enrichment (6-mer frequency, TF over GST control) | 1.21 fold enrichment (6-mer frequency, TF over GST control) | 1.12 fold enrichment (6-mer frequency, TF over GST control) | 1.11 fold enrichment (6-mer frequency, TF over GST control) | 1.17 fold enrichment (6-mer frequency, TF over GST control) | 1.2 fold enrichment (6-mer frequency, TF over GST control) | 1.23 fold enrichment (6-mer frequency, TF over GST control) | 1.22 fold enrichment (6-mer frequency, TF over GST control) | 1.16 fold enrichment (6-mer frequency, TF over GST control) | 1.11 fold enrichment (6-mer frequency, TF over GST control) | 1.16 fold enrichment (6-mer frequency, TF over GST control) | 1.29 fold enrichment (6-mer frequency, TF over GST control) | 1.26 fold enrichment (6-mer frequency, TF over GST control)
